Common to all, as to assay: DAPPL (digital affinity profiling via proximity ligation, sequencing); 10 mM Tris-HCl pH 7.5, 50 mM NaCl, 1 mM DTT, 4% glycerol, room temperature, 30 min; GST-TFs on glutathione beads, 16-mer random dsDNA library, 0.1% formaldehyde crosslink after washing; high values mean tight binding
Assay [1] has as its target T1, FLI1 (Homo sapiens, UniProt Q01543 1-452).
T1 sequence: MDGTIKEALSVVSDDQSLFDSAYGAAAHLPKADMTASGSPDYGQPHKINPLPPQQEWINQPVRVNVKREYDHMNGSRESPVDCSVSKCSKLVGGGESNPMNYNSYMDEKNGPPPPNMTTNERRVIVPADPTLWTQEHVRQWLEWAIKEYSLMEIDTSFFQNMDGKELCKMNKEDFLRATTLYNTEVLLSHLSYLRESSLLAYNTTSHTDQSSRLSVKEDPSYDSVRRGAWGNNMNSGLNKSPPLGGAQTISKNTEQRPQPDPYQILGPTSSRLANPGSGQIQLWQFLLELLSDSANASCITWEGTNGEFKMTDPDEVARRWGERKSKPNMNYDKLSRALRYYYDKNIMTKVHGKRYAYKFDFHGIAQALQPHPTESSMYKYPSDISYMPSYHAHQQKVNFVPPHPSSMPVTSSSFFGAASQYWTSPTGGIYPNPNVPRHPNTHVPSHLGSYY
As to conditions: protein: recombinant; tags: N-terminal GST; dsDNA, one strand shown. The gist of the method: (§1)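 Each value of binding signal is a hexamer's read frequency for a factor divided by the same hexamer's frequency in the tag-only sample. Barcoded, bead-captured GST fusions of human transcription factors made in yeast were pooled with that sample and incubated with 200 nmole of a random double-stranded 16-mer DNA library in Tris/NaCl/DTT/glycerol buffer at room temperature for 30 min. Washing, 0.1% formaldehyde crosslinking, proximity ligation, PCR and Illumina NextSeq500 sequencing followed.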

Assay [2] has as its target T2, ELK1 (Homo sapiens, UniProt P19419 1-428).
T2 sequence: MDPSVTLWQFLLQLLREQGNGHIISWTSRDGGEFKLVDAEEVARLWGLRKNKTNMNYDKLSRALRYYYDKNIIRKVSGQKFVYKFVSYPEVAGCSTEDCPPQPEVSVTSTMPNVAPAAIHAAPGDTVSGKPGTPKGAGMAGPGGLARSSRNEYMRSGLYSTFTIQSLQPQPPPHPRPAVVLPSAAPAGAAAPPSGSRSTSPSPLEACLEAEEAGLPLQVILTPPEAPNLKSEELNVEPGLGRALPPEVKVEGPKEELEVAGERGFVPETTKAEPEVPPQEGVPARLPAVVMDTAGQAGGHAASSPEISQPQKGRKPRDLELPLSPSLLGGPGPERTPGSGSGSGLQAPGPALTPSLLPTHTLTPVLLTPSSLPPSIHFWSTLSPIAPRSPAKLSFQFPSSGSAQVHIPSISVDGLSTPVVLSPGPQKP
As to conditions: protein: recombinant; tags: N-terminal GST; dsDNA, one strand shown. The method in brief:
as §1

For assay [3], the target named is T3, GABPA (Homo sapiens, UniProt Q06546 1-454).
T3 sequence: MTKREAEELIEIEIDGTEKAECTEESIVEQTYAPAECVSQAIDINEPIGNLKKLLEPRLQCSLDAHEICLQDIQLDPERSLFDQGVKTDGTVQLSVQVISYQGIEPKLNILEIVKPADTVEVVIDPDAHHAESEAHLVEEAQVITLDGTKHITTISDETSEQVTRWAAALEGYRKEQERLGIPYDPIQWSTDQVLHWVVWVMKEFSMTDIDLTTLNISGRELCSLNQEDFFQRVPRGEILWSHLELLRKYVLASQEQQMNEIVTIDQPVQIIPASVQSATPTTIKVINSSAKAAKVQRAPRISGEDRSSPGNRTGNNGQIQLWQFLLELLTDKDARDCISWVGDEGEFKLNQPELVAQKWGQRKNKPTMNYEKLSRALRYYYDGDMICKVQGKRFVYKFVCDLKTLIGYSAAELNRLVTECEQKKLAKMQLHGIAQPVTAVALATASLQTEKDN
Conditions: protein: recombinant; tags: N-terminal GST; dsDNA, one strand shown. The gist of the method:
as §1

The target in assay [4] is T4, ERG (Homo sapiens, UniProt P11308 1-479).
T4 sequence: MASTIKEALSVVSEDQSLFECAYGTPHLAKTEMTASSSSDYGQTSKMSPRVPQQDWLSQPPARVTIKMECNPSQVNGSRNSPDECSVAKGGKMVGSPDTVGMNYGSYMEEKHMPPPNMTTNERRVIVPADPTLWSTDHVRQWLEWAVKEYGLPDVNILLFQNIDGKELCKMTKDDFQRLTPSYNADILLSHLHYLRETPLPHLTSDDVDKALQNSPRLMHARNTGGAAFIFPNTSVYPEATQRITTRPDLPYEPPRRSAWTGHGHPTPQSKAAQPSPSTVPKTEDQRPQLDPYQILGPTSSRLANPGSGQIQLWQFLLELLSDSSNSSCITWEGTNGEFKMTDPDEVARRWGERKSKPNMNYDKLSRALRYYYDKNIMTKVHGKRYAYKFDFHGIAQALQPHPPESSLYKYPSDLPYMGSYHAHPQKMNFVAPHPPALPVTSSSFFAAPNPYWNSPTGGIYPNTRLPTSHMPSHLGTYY
Conditions: protein: recombinant; tags: N-terminal GST; dsDNA, one strand shown. The gist of the method:
as §1

For assay [5], the target named is ELF1 (Homo sapiens, UniProt P32519 1-619). As to conditions: protein: recombinant; tags: N-terminal GST; dsDNA, one strand shown. The gist of the method:
as §1

Assay [6] addresses T5, EHF (Homo sapiens, UniProt Q9NZC4 1-300).
T5 sequence: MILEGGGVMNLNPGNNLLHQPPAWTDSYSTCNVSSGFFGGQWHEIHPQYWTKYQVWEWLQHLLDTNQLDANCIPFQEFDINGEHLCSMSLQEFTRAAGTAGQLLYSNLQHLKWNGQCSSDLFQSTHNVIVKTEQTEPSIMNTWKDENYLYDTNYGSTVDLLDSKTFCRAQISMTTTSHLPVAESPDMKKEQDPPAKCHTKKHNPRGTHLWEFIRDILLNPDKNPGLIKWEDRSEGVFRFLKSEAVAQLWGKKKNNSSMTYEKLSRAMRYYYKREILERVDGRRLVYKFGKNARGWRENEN
As to conditions: protein: recombinant; tags: N-terminal GST; dsDNA, one strand shown. The method in brief: as §1

For assay [7], the target named is SPI1 (Homo sapiens, UniProt P17947 1-270). Conditions: protein: recombinant; tags: N-terminal GST; dsDNA, one strand shown. The gist of the method: as §1
In assay [8] the target is SPIB (Homo sapiens, UniProt Q01892 1-262). Conditions: protein: recombinant; tags: N-terminal GST; dsDNA, one strand shown. The method in brief:
as §1

Assay [9] concerns the target T6, ELK3 (Homo sapiens, UniProt P41970 1-407).
T6 sequence: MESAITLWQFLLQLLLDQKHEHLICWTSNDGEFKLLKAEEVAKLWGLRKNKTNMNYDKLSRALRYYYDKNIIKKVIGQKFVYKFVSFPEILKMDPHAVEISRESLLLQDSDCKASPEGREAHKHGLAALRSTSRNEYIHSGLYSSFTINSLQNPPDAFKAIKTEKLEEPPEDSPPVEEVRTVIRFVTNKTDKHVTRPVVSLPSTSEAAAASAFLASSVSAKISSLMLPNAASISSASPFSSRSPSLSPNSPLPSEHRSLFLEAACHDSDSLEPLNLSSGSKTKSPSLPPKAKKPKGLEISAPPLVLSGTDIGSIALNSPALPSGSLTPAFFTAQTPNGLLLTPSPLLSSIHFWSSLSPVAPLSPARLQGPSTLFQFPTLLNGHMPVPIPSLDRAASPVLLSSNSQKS
Conditions: protein: recombinant; tags: N-terminal GST; dsDNA, one strand shown. The gist of the method: as §1

The target of assay [10] is T7, FEV (Homo sapiens, UniProt Q99581 1-238).
T7 sequence: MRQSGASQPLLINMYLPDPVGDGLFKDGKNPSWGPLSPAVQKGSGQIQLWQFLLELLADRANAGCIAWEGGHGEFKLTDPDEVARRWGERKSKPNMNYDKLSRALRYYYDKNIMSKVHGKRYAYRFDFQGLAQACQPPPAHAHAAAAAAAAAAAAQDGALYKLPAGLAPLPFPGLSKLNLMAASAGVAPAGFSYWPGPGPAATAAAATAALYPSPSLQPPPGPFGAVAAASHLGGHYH
As to conditions: protein: recombinant; tags: N-terminal GST; dsDNA, one strand shown. The gist of the method: as §1

For assay [11], the target named is ETV5 (Homo sapiens, UniProt P41161 1-510). Conditions: protein: recombinant; tags: N-terminal GST; dsDNA, one strand shown. The gist of the method:
as §1

In assay [12] the target is HSF1 (Homo sapiens, UniProt Q00613 1-529). Conditions: protein: recombinant; tags: N-terminal GST; chain copies: 3; dsDNA, one strand shown. The method in brief: as §1
Assay [13] has as its target T8, SPIC (Homo sapiens, UniProt Q8N5J4 1-248).
T8 sequence: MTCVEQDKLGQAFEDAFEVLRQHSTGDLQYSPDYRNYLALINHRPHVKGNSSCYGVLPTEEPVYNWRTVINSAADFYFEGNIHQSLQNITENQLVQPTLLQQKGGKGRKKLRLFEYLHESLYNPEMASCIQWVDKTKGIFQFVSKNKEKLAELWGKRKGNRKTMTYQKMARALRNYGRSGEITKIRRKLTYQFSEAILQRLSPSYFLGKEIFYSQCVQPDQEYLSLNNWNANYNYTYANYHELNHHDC
Conditions: protein: recombinant; tags: N-terminal GST; dsDNA, one strand shown. The gist of the method:
as §1

The target of assay [14] is ELF4 (Homo sapiens, UniProt Q99607 1-663). As to conditions: protein: recombinant; tags: N-terminal GST; dsDNA, one strand shown. The gist of the method: as §1
Assay [15] concerns the target T9, ELK4 (Homo sapiens, UniProt P28324-2 1-405).
T9 sequence: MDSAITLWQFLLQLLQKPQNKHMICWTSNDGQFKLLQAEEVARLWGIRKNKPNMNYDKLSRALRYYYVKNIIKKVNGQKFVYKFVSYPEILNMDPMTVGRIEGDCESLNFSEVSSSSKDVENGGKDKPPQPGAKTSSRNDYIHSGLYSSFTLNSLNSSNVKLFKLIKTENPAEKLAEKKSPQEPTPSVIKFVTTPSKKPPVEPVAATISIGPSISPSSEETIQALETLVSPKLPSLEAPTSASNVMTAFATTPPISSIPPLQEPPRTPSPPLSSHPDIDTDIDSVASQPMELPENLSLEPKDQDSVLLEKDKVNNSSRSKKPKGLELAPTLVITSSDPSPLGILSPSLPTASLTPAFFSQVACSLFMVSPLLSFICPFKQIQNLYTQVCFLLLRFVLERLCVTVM
Conditions: protein: recombinant; tags: N-terminal GST; dsDNA, one strand shown. The method in brief: as §1

Assay [16] concerns the target T10, ETV2 (Homo sapiens, UniProt O00321 1-342).
T10 sequence: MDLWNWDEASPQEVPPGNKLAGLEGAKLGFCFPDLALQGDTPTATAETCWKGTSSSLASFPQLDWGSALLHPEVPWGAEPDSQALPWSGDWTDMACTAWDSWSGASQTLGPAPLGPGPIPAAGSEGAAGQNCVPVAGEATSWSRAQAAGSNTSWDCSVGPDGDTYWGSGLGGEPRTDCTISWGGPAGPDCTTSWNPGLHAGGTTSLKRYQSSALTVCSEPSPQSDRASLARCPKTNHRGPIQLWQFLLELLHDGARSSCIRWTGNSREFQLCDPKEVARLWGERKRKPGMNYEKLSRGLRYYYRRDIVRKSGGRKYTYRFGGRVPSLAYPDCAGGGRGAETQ
Conditions: protein: recombinant; tags: N-terminal GST; dsDNA, one strand shown. The method in brief:
as §1

For assay [17], the target named is T11, ELF3 (Homo sapiens, UniProt P78545 1-371).
T11 sequence: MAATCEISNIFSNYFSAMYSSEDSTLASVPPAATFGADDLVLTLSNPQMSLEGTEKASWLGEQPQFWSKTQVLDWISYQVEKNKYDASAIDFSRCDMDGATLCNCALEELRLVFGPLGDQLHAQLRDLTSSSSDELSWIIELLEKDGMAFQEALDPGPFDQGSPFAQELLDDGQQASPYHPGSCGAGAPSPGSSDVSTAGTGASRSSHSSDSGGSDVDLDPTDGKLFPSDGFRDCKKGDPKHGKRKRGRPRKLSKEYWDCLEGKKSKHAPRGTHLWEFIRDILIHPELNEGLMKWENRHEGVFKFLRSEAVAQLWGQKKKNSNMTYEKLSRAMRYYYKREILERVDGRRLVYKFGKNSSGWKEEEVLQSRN
As to conditions: protein: recombinant; tags: N-terminal GST; dsDNA, one strand shown. The method in brief:
as §1

In assay [18] the target is CRX (Homo sapiens, UniProt O43186 1-299). Conditions: protein: recombinant; tags: N-terminal GST; dsDNA, one strand shown. The method in brief:
as §1

The target in assay [19] is ETV1 (Homo sapiens, UniProt P50549 1-477). As to conditions: protein: recombinant; tags: N-terminal GST; dsDNA, one strand shown. The method in brief:
as §1

ETV1, sequence (P50549 whole entry): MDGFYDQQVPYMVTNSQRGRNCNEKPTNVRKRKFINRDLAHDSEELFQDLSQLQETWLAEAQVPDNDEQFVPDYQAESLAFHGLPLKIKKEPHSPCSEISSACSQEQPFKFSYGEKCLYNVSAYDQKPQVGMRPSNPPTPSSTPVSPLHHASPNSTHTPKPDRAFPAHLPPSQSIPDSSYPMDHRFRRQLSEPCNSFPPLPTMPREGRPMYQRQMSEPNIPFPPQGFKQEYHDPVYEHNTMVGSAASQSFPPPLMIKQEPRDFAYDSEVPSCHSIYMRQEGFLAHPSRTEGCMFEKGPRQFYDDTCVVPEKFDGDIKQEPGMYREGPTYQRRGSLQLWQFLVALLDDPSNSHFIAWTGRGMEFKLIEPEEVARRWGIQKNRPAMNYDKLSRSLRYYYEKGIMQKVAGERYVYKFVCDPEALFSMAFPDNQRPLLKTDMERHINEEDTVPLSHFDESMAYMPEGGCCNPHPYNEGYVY
ETV5, sequence (P41161 whole entry): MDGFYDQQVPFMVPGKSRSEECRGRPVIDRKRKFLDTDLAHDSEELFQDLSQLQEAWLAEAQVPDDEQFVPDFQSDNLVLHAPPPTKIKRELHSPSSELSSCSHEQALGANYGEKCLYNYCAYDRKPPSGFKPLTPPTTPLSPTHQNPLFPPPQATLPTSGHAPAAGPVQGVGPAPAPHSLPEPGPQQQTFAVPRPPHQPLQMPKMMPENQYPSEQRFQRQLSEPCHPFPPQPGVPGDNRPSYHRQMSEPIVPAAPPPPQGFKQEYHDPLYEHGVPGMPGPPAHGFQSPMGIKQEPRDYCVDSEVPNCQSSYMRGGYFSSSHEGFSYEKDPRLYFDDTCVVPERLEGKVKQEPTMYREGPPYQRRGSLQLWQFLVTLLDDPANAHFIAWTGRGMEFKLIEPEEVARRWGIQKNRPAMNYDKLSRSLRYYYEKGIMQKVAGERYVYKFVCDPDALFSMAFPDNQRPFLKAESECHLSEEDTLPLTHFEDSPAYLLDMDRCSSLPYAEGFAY
HSF1, sequence (Q00613 whole entry): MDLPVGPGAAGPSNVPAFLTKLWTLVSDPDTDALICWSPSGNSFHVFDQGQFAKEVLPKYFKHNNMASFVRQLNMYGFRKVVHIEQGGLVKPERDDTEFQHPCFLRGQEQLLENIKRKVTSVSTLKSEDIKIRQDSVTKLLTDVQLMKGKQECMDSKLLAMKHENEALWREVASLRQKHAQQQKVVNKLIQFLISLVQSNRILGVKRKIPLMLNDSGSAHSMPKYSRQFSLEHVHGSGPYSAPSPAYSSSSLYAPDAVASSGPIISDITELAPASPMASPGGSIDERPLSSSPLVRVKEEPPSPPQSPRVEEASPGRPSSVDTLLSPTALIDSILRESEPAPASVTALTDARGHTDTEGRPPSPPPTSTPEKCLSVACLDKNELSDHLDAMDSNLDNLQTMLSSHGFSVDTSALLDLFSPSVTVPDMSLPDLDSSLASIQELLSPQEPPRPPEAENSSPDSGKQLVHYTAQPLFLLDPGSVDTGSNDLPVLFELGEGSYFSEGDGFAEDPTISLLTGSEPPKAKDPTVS
SPIB, sequence (Q01892 whole entry): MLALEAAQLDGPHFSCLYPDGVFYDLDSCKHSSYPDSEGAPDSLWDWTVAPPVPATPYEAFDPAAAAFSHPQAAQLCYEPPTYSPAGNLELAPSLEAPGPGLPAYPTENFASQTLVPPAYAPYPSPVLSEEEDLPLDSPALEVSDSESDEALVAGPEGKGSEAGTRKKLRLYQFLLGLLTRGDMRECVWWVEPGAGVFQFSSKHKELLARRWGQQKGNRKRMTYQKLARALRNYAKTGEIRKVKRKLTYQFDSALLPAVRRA
ELF4, sequence (Q99607 whole entry): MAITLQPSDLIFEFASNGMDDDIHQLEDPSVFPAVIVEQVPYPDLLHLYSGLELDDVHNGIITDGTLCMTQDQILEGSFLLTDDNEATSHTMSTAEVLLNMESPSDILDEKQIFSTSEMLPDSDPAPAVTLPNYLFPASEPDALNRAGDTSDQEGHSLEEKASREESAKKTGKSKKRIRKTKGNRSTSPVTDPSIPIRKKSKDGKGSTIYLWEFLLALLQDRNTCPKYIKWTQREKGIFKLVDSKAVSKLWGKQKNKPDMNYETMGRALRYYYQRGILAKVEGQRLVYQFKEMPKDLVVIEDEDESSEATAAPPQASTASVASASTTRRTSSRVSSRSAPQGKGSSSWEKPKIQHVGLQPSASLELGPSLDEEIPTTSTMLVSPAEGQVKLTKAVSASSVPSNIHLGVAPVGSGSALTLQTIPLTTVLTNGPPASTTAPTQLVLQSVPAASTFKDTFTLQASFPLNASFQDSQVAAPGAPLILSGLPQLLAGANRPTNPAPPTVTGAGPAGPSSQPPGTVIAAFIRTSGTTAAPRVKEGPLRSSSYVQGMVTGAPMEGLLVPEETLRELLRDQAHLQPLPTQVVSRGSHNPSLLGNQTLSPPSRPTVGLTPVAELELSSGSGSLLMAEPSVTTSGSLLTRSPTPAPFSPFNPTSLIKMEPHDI
CRX, sequence (O43186 whole entry): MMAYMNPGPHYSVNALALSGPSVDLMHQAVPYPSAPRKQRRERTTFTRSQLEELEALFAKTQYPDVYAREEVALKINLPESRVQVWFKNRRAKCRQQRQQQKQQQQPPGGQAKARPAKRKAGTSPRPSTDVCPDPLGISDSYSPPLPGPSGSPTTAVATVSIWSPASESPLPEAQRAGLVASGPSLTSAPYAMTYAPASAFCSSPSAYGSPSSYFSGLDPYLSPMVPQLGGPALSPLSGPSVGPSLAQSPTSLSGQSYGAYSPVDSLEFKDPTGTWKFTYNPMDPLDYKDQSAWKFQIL
ELF1, sequence (P32519 whole entry): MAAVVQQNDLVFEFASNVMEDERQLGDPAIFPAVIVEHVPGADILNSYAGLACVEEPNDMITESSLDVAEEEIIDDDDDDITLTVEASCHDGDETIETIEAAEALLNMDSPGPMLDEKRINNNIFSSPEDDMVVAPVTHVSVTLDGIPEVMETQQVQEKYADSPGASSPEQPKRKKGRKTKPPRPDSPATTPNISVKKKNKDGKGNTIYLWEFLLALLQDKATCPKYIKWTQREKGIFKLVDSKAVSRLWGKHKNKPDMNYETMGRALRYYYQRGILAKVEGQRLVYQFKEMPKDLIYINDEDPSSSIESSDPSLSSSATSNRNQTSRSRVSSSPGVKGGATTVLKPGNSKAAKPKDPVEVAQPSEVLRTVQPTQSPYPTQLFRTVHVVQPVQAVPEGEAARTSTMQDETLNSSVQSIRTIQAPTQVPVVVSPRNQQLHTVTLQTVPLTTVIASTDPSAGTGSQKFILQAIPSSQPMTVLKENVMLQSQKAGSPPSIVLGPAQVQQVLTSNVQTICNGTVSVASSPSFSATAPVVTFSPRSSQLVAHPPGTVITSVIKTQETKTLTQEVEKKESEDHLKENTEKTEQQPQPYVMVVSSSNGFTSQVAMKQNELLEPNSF

Turning to TTCCCC, the binding signal in assay [1] is 1.74 fold enrichment (6-mer frequency, TF over GST control); in [2], 1.58 fold enrichment (6-mer frequency, TF over GST control); in [3], 1.71 fold enrichment (6-mer frequency, TF over GST control); in assay [4], 1.67 fold enrichment (6-mer frequency, TF over GST control); in [5] it was 1.72 fold enrichment (6-mer frequency, TF over GST control); in [6], 1.68 fold enrichment (6-mer frequency, TF over GST control). The binding signal is 2.54 fold enrichment (6-mer frequency, TF over GST control) in assay [7]; 1.66 fold enrichment (6-mer frequency, TF over GST control) in assay [8]; 1.61 fold enrichment (6-mer frequency, TF over GST control) in [9]; 1.64 fold enrichment (6-mer frequency, TF over GST control) in assay [10]; 1.71 fold enrichment (6-mer frequency, TF over GST control) in assay [11]; 1.42 fold enrichment (6-mer frequency, TF over GST control) in assay [12]. For the same sequence, the binding signal was 1.87 fold enrichment (6-mer frequency, TF over GST control) in assay [13]; 1.78 fold enrichment (6-mer frequency, TF over GST control) in assay [14]; 1.48 fold enrichment (6-mer frequency, TF over GST control) in [15]; 1.8 fold enrichment (6-mer frequency, TF over GST control) in [16]; 1.64 fold enrichment (6-mer frequency, TF over GST control) in [17]; 1.44 fold enrichment (6-mer frequency, TF over GST control) in [18]. Further, in assay [19], the binding signal was 1.69 fold enrichment (6-mer frequency, TF over GST control).

The values above are taken from PMC7862700, “An all-to-all approach to the identification of sequence-specific readers for epigenetic DNA modifications on cytosine”.
